In ChEMBL document CHEMBL2218924, “A broad activity screen in support of a chemogenomic map for kinase signalling research and drug discovery” (Biochem J, 2013):

biological target: T1, Ephrin type-A receptor 3 (Homo sapiens) (UniProt P29320); settings: at 10 µM
T1 sequence (whole entry): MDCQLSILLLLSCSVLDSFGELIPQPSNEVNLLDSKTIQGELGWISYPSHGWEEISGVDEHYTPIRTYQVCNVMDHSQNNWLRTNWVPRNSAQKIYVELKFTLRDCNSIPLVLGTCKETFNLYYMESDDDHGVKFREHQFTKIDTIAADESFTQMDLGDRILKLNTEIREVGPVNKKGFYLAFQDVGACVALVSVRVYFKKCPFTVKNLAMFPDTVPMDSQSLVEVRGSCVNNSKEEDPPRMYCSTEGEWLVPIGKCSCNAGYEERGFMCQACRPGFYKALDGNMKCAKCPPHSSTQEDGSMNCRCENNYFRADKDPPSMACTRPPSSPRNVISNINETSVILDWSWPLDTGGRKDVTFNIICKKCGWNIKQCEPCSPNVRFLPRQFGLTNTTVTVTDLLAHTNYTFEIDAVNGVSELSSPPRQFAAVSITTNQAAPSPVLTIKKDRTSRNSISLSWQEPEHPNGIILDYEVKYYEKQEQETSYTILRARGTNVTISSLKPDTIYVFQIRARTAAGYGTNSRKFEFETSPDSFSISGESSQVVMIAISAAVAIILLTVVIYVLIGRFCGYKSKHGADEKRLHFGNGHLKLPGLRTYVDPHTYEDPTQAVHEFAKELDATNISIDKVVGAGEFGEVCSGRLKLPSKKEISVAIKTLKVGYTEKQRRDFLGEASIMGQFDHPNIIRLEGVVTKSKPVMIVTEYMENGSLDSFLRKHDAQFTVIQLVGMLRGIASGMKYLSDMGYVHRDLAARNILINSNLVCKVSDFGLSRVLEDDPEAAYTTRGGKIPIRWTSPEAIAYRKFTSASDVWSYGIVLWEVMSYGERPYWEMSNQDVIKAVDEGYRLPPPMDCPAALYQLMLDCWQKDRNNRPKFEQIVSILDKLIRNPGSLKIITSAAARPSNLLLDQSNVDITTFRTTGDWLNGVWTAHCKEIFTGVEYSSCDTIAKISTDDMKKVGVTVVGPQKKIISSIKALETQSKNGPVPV

**Q.** Which residual activity does the source give for CC(C)(C)n1nc(Cc2cccc3ccccc23)c2c(N)ncnc21 here?
**A.** Its residual activity is 8%.

**Q.** With COc1cc2ncnc(Nc3cccc(Cl)c3)c2cc1OC as the compound, how does the residual activity read?
**A.** The residual activity was 42%.

**Q.** Which residual activity does the source give for O=C1C(Cl)=C(N2C(=O)CCC2=O)C(=O)c2ccccc21 here?
**A.** The residual activity was 89%.

**Q.** How did the residual activity turn out when O=C1Nc2ccc(Cl)cc2/C1=C/c1cc(Cl)c(O)c(Cl)c1 was run?
**A.** Its residual activity is 54%.

**Q.** COc1cc2nccc(Oc3ccc(NC(=O)Nc4cc(C)on4)c(Cl)c3)c2cc1OC was tested. Which residual activity did it give?
**A.** The residual activity was 0%.

**Q.** For Fc1ccc(-c2nc3n(c2-c2ccncc2)CCS3)cc1, which residual activity is on record?
**A.** Its residual activity is 90%.

**Q.** For O=C1Cc2c([nH]c3ccc(Br)cc23)-c2ccccc2N1, which residual activity is on record?
**A.** Its residual activity is 58%.

**Q.** For Nc1ncnc2c1c(-c1ccc(Oc3ccccc3)cc1)cn2C1CCCC1, which residual activity is on record?
**A.** Its residual activity is 48%.

**Q.** Which residual activity does the source give for COc1ccc(-c2cnc3c(-c4ccsc4)cnn3c2)cc1 here?
**A.** Its residual activity is 87%.

**Q.** COc1ccc(COc2ccc(Cc3cnc(N)nc3N)cc2OC)cc1 was tested. Which residual activity did it give?
**A.** Its residual activity is 78%.

**Q.** How did the residual activity turn out when CSc1nc(-c2ccc(F)cc2)c(-c2ccnc(NC(C)c3ccccc3)c2)[nH]1 (configuration not stated) was run?
**A.** Its residual activity is 97%.

**Q.** O=C(O)/C=C/c1cc(Br)c(Br)c(Br)c1Br was tested. Which residual activity did it give?
**A.** The residual activity was 79%.

**Q.** With O=C(CCCc1ccc(-c2ccccc2F)cc1)Nc1ccc(O)cc1 as the compound, how does the residual activity read?
**A.** The residual activity was 111%.

**Q.** Which residual activity does the source give for COc1cc2nccc(Oc3ccc(NC(=S)NC(=O)c4ccccc4C)cc3)c2cc1OC here?
**A.** Its residual activity is 67%.

**Q.** For Nc1ncnc2c1cnn2-c1ccccc1, which residual activity is on record?
**A.** Its residual activity is 84%.

**Q.** For O=C1NC(=O)c2c1c1c3ccccc3[nH]c1n1cncc21, which residual activity is on record?
**A.** Its residual activity is 83%.

**Q.** CC(C)[C@H](CO)Nc1nc(Nc2cc(N)cc(Cl)c2)c2ncn(C(C)C)c2n1 was tested. Which residual activity did it give?
**A.** Its residual activity is 52%.

**Q.** With CC(C)c1nn(-c2c(Cl)cccc2Cl)c2nc(Cc3ccc(OCCO)cc3)[nH]c(=O)c12 as the compound, how does the residual activity read?
**A.** Its residual activity is 85%.

**Q.** How did the residual activity turn out when O=c1cc(N2CCNCC2)oc2c(-c3ccccc3)cccc12 was run?
**A.** The residual activity was 77%.

**Q.** With CN(C)S(=O)(=O)c1ccc2c(c1)/C(=C/c1cc3c([nH]1)CCCC3)C(=O)N2 as the compound, how does the residual activity read?
**A.** The residual activity was 77%.

**Q.** Which residual activity does the source give for Nc1n[nH]c2nc3ccccc3nc12 here?
**A.** Its residual activity is 98%.

**Q.** How did the residual activity turn out when COc1ccc2c(c1)c(C1=C(c3c[nH]c4ccccc34)C(=O)NC1=O)cn2CCCN(C)C was run?
**A.** Its residual activity is 60%.

**Q.** How did the residual activity turn out when CCN(CC)CCNC(=O)c1c(C)[nH]c(/C=C2\C(=O)Nc3ccc(Cl)cc32)c1C was run?
**A.** The residual activity was 47%.

**Q.** For CCCC(=O)Oc1ccc2[nH]c(C(=O)c3cc4ccccc4[nH]3)cc2c1, which residual activity is on record?
**A.** The residual activity was 105%.

**Q.** For O=c1cc(N2CCOCC2)oc2c1ccc1ccccc12, which residual activity is on record?
**A.** The residual activity was 94%.

**Q.** Which residual activity does the source give for CCCCc1c(-c2ccc(OC)cc2)[nH]c2nccnc12 here?
**A.** Its residual activity is 49%.

**Q.** Cn1c2ccccc2c2c3c(c4c5ccccc5n(CCC#N)c4c21)CNC3=O was tested. Which residual activity did it give?
**A.** The residual activity was 50%.

**Q.** NC(=O)Nc1sc(-c2ccc(F)cc2)cc1C(N)=O was tested. Which residual activity did it give?
**A.** The residual activity was 33%.

**Q.** Which residual activity does the source give for Nc1ncnc2[nH]nc(Nc3ccc(F)cc3)c12 here?
**A.** Its residual activity is 42%.

**Q.** For CCCCc1c(-c2ccc(O)cc2)[nH]c2nccnc12, which residual activity is on record?
**A.** The residual activity was 30%.

**Q.** COc1cc2c(cc1OC)-c1n[nH]c(Nc3cccc(F)c3)c1C2 was tested. Which residual activity did it give?
**A.** The residual activity was 42%.

**Q.** For Cn1sc(=O)n(Cc2ccccc2)c1=O, which residual activity is on record?
**A.** Its residual activity is 86%.
